Activity calls are given as the source filed them. Rule for the calls: active = hit-call score of the fitted dose curve at least 0.9, where 1 is the maximum; inactive = score below 0.9.
Assays:
[1] = read-out: Tissue plasminogen activator (tPA), PLAT (gene 5327); test: BSK_BE3C_tPA: BioMAP Diversity Plus: BE3C Assay for Tissue plasminogen activator (tPA) Biomarker Activity (AID 2283041); conditions: primary human bronchial epithelial cells; actives raise or lower the signal
How it was run: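 ELISA read-out of tPA on human primary bronchial epithelial cells, 24 h post-dosing; bidirectional fit vs DMSO negative control/baseline.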

[2] = read-out: Interleukin-8 (IL8), CXCL8 (gene 3576); test: BSK_CASM3C_IL8: BioMAP Diversity Plus: CASM3C Assay for Interleukin-8 (IL8) Biomarker Activity (AID 2283042); conditions: primary human coronary artery smooth muscle cells; actives raise or lower the signal;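 note: IL-8 protein level quantified by ELISA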
[3] = read-out: Human Leukocyte Antigen - DR isotype (HLADR), HLA-DRA (gene 3122); test: BSK_CASM3C_HLADR: BioMAP Diversity Plus: CASM3C Assay for Human Leukocyte Antigen - DR isotype (HLADR) Biomarker Activity (AID 2283043); conditions: primary human coronary artery smooth muscle cells; actives raise or lower the signal;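 note: cell-surface HLA-DR protein level quantified by ELISA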
[4] = read-out: Macrophage colony-stimulating factor (MCSF), CSF1 (gene 1435); test: BSK_CASM3C_MCSF: BioMAP Diversity Plus: CASM3C Assay for Macrophage colony-stimulating factor (MCSF) Biomarker Activity (AID 2283044); conditions: primary human coronary artery smooth muscle cells; actives raise or lower the signal;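 note: M-CSF protein amount quantified by ELISA after 24 h exposure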
[5] = read-out: Low-density lipoprotein receptor (LDLR), LDLR (gene 3949); test: BSK_CASM3C_LDLR: BioMAP Diversity Plus: CASM3C Assay for Low-density lipoprotein receptor (LDLR) Biomarker Activity (AID 2283045); conditions: primary human coronary artery smooth muscle cells; actives raise or lower the signal;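 note: LDLR protein level on the cell surface quantified by ELISA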
[6] = read-out: Monocyte Chemoattractant Protein-1 (MCP1), CCL2 (gene 6347); test: BSK_CASM3C_MCP1: BioMAP Diversity Plus: CASM3C Assay for Monocyte Chemoattractant Protein-1 (MCP1) Biomarker Activity (AID 2283046); conditions: primary human coronary artery smooth muscle cells; actives raise or lower the signal;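 note: MCP-1 level quantified by ELISA 24 h after dosing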
[7] = BSK_CASM3C_Proliferation: Cell Proliferation Assessment in the BioMAP Diversity Plus: CASM3C Assay (AID 2283047); conditions: primary human coronary artery smooth muscle cells;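 note: sulforhodamine B total protein stain as relative cell number at 560 nm; sub-confluent cells exposed 48 h before staining; fitted both ways against DMSO so gain or loss of cell number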
[8] = read-out: Monokine induced gamma interferon (MIG), CXCL9 (gene 4283); test: BSK_CASM3C_MIG: BioMAP Diversity Plus: CASM3C Assay for Monokine induced gamma interferon (MIG) Biomarker Activity (AID 2283048); conditions: primary human coronary artery smooth muscle cells; actives raise or lower the signal;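 note: MIG protein level measured by ELISA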
[9] = read-out: serum amyloid A (SAA), SAA1 (gene 6288); test: BSK_CASM3C_SAA: BioMAP Diversity Plus: CASM3C Assay for serum amyloid A (SAA) Biomarker Activity (AID 2283049); conditions: primary human coronary artery smooth muscle cells; actives raise or lower the signal;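 note: SAA protein level quantified by ELISA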
[10] = BSK_CASM3C_SRB: Viability Assessment in the BioMAP Diversity Plus: CASM3C Assay (AID 2283050); conditions: primary human coronary artery smooth muscle cells;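 note: total protein by SRB staining as cytotoxicity measure in parallel cultures; cells exposed to compound for 24 h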
[11] = read-out: Thrombomodulin, THBD (gene 7056); test: BSK_CASM3C_Thrombomodulin: BioMAP Diversity Plus: CASM3C Assay for Thrombomodulin Biomarker Activity (AID 2283051); conditions: primary human coronary artery smooth muscle cells; actives raise or lower the signal;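 note: thrombomodulin protein level measured by ELISA 24 h after dosing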
[12] = read-out: Tissue Factor, F3 (gene 2152); test: BSK_CASM3C_TissueFactor: BioMAP Diversity Plus: CASM3C Assay for Tissue Factor Biomarker Activity (AID 2283052); conditions: primary human coronary artery smooth muscle cells; actives raise or lower the signal;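 note: cell surface tissue factor protein level read by ELISA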
[13] = read-out: Interferon-gamma inducible Protein 10 (IP10), CXCL10 (gene 3627); test: BSK_hDFCGF_IP10: BioMAP Diversity Plus: hDFCGF Assay for Interferon-gamma inducible Protein 10 (IP10) Biomarker Activity (AID 2283053); conditions: primary human foreskin fibroblasts; actives raise or lower the signal
How it was run: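 ELISA read-out of IP-10 (CXCL10) from primary human skin fibroblasts, 24 h after compound addition. Gain or loss of signal versus DMSO baseline, bidirectional curve fitting.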

[14] = read-out: Urokinase-type plasminogen activator receptor (uPAR), PLAUR (gene 5329); test: BSK_CASM3C_uPAR: BioMAP Diversity Plus: CASM3C Assay for Urokinase-type plasminogen activator receptor (uPAR) Biomarker Activity (AID 2283054); conditions: primary human coronary artery smooth muscle cells; actives raise or lower the signal;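 note: cell-surface uPAR protein level quantified by ELISA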
[15] = read-out: Vascular cell adhesion molecule 1 (VCAM1), VCAM1 (gene 7412); test: BSK_CASM3C_VCAM1: BioMAP Diversity Plus: CASM3C Assay for Vascular cell adhesion molecule 1 (VCAM1) Biomarker Activity (AID 2283055); conditions: primary human coronary artery smooth muscle cells; actives raise or lower the signal;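 note: VCAM-1 protein level quantified by ELISA on the cells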
[16] = read-out: Collagen III, COL3A1 (gene 1281); test: BSK_hDFCGF_CollagenIII: BioMAP Diversity Plus: hDFCGF Assay for Collagen III Biomarker Activity (AID 2283056); conditions: primary human foreskin fibroblasts; actives raise or lower the signal
How it was run: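 Human foreskin primary fibroblasts were exposed to test chemicals for 24 h, after which collagen III was quantified by ELISA. Activity was fitted bidirectionally against DMSO as negative control and baseline.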

[17] = read-out: Epidermal growth factor receptor (EGFR), EGFR (gene 1956); test: BSK_hDFCGF_EGFR: BioMAP Diversity Plus: hDFCGF Assay for Epidermal growth factor receptor (EGFR) Biomarker Activity (AID 2283057); conditions: primary human foreskin fibroblasts; actives raise or lower the signal
How it was run: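 ELISA readout of EGFR on human dermal fibroblasts (primary foreskin cells), 24 h post-dosing; bidirectional curve fit vs DMSO baseline, gain or loss of signal scored.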

[18] = read-out: Interleukin-8 (IL8), CXCL8 (gene 3576); test: BSK_hDFCGF_IL8: BioMAP Diversity Plus: hDFCGF Assay for Interleukin-8 (IL8) Biomarker Activity (AID 2283058); conditions: primary human foreskin fibroblasts; actives raise or lower the signal
How it was run: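 hDFCGF human dermal fibroblasts; 24 h chemical exposure; IL-8 by ELISA; bidirectional curve fit vs DMSO baseline; gain or loss of signal scored.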

[19] = BSK_hDFCGF_Proliferation: Cell Proliferation Assessment in the BioMAP Diversity Plus: hDFCGF Assay (AID 2283059); conditions: primary human foreskin fibroblasts;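 note: curves fitted for both rise and fall of signal versus DMSO baseline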
How it was run: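 Total protein read at 560 nm after 0.1% SRB staining of TCA-fixed human skin fibroblasts, […]. Activity is fitted in both directions relative to DMSO as baseline.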

Measured: AC50

CCSC(=O)N(CC)C1CCCCC1
inactive: all assays above

Clc1ccc(C(Cl)(Cl)Cl)cc1
inactive: all assays above

CO/C=C(/C(=O)OC)c1ccccc1COc1cccc(C(F)(F)F)n1
active: [2] 3.94 µM | [7] 5.66 µM | [16] 1.75 µM | [19] 4.78 µM
inactive: all other assays above

N#Cc1ccc(N(CC(N)=O)CC(F)(F)F)cc1C(F)(F)F
active: [6] 0.335 µM
inactive: all other assays above

CCC(C)(c1ccc(O)cc1)c1ccc(O)cc1
active: [7] 25.5 µM | [11] 26.5 µM | [13] 30.1 µM | [16] 20 µM | [19] 30.4 µM
inactive: all other assays above

Nn1cnnc1
inactive: all assays above

Nc1ccc(-c2ccc(N)cc2)cc1
active: [1] 6.73 µM
inactive: all other assays above

Cc1ccccc1[N+](=O)[O-]
inactive: all assays above

O=S(=O)(O)C(F)(F)C(F)(F)C(F)(F)C(F)(F)C(F)(F)C(F)(F)F
inactive: all assays above

c1ccc(-c2ccccc2)cc1
inactive: all assays above

Cc1ccccc1CO[C@@H]1C[C@@]2(C(C)C)CC[C@]1(C)O2
inactive: all assays above

CCCCCCOC(=O)c1ccccc1C(=O)OCCCCCC
active: [11] 17.5 µM | [16] 7.56 µM | [19] 11.2 µM
inactive: all other assays above
